Reference: PubChem BioAssay AID1209 (Sanford-Burnham Center for Chemical Genomics, 2008)
Out of some 190,000 compounds screened, about 810 (0.43%) were called active. This is one part of a sample in which actives are shown more often than they occur. A number with no mark means an inactive call. Rule as the data show it: active = inhibition above about 50%; inactive = the rest.

Biological target: Mannose-6-phosphate isomerase (Homo sapiens) (UniProt P34949)
Experiment: MPI enzyme activity inhibition – biochemical, fluorescence intensity, coupled assay, primary screen (AID 1209);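 also: plate controls were DMSO vehicle for no effect and wells lacking substrate for full effect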
Conditions: purified PMI enzyme, at 20 µM, active compounds read high

Mannose-6-phosphate isomerase (Homo sapiens), sequence (P34949 whole entry, looked up): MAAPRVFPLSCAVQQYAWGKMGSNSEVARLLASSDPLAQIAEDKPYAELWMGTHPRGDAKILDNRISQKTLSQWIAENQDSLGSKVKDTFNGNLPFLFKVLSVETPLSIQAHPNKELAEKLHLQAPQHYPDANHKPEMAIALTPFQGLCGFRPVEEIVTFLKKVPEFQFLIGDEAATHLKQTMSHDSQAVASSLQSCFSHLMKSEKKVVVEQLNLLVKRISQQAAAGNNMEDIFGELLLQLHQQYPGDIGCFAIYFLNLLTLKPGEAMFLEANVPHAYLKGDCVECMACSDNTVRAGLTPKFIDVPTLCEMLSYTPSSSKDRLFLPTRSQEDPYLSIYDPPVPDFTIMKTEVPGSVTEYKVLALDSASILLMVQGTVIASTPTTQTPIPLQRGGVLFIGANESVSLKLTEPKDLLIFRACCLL

Compound | inhibition
CCCSc1cc(NCCOC(C)=O)c([N+](=O)[O-])c2nonc12 | 27.6%
COc1ccc(N2CSC3=C(C#N)C(c4ccc(OC)c(OC)c4)CC(=O)N3C2)c(OC)c1 (stereo not given) | 39.1%
Cc1ccc2c(c1)cc(CN(Cc1ccco1)C(=O)COc1ccccc1)c1nnnn12 | -0.9%
COc1ccc(OC)c(Nc2nc(=O)c3cccnc3s2)c1 | 68.3% (active)
CCn1c(SCC(=O)c2ccc(CNC(C)=O)o2)nnc1-c1cccs1 | -9%
O=c1[nH]c(=S)[nH]c2[nH]c(=S)[nH]c12 | 67.9% (active)
COc1cc(OC)cc(-n2nnnc2SCC(=O)Nc2ccc(C(C)=O)cc2)c1 | 5.1%
O=[N+]([O-])c1ccc(N/N=C/c2cccc(O)c2O)c(S(=O)(=O)N2CCOCC2)c1 | 16.7%
Cn1c(SCC(=O)C(C)(C)C)nnc1-c1ccncc1 | 6%
Cc1ccc(S(=O)(=O)/N=C2/C=C(Sc3ncn[nH]3)C(=O)c3ccccc32)c(C)c1 | 101% (active)
CCOC(=O)c1nn(-c2ccccc2)c(=O)c2c(N)scc12 | 36.2%
COc1cc(C(=O)N/N=C/c2ccc(OC)c(CN3CCN(c4ccc(F)cc4)CC3)c2)ccc1O | 22.3%
O=C1NC(=O)/C(=C\c2ccc(O)cc2O)S1 | 53.5% (active)
CCOC(=O)c1sc(=S)n(-c2ccc(C)cc2)c1N | 30.1%
CCOc1ccc(NC(=NCc2ccc3c(c2)OCO3)SC2CC(=O)N(c3ccccc3)C2=O)cc1 (stereo not given) | -4.2%
O=C(/C=C/c1ccccc1)Oc1ccccc1C(=S)N1CCOCC1 | 15.6%
COC(=O)Cc1c(C(=O)OC)nnn1-c1ccc(OC(F)(F)F)cc1 | -7.2%
O=c1[nH]c(-c2ccc(F)cc2)nc2c1sc(=S)n2-c1ccccc1 | -0.9%
CCc1ccc(NC(=S)/N=C(\N)Nc2nc(C)c3cc(CC)ccc3n2)cc1 | 11.4%
Cc1nc2ccccc2c(=O)n1/N=C/c1cn(-c2ccccc2)nc1-c1cccs1 | -10.8%
COc1cc(CNc2ccc(N3CCCC3)cc2)ccc1OCc1ccccc1F | 29.9%
CC(C)CCOc1ccc(C(=O)NCCC(=O)N2CCOCC2)cc1 | 8.3%
COc1ccc(NS(=O)(=O)c2ccc(N3CCOCC3)c(NC(=O)c3ccccc3Cl)c2)cc1 | -2.5%
Cc1nc2ccc(NC(=O)c3cc(S(=O)(=O)N4CCOCC4)ccc3C)cc2s1 | 9.8%

Compound | inhibition
C=CCc1ccccc1OCCOc1ccc([N+](=O)[O-])cc1/C=N/NC(N)=O | 3.8%
CCOc1ccc(CONS(=O)(=O)c2ccc(NC(C)=O)cc2)cc1Cl | 16.3%
COc1cc(C(=S)N2CCN(c3ccccc3Cl)CC2)cc(O)c1O | 67.5% (active)
CCn1c(N)c(C(N)=O)sc1=S | 18.4%
COc1ccc([C@@H]2C[C@H]3CN(c4ccccc4)C(=O)[C@]34CCCN24)c(OC)c1OC | -8.3%
COc1c(Cl)cnn(-c2ccc(Cl)c(Cl)c2)c1=O | -2.9%
O=c1[nH]nc(CNc2ccc(Cl)cc2Cl)c2ccccc12 | -11.9%
S=C(Nc1ccc(Cl)cc1)Nc1cccc2cnccc12 | 26.4%
CC1=NC(C)(C)Cc2ccccc21 | 7.7%
O=C(COc1ccc(Cl)cc1)NCC(=O)N/N=C/c1cccs1 | 2.8%
FC(F)(F)c1cc(-c2ccc(Cl)cc2)nc2ncnn12 | -7.2%
Cc1nn(Cc2cccc(C(=O)N3N=C(C(F)F)CC3(O)C(F)F)c2)c(C)c1[N+](=O)[O-] (stereo not given) | -1.8%
COc1ccccc1/C=N/Nc1cc(N(C)C)nc(N(C)C)n1 | 60.4% (active)
C/C(CC(=O)N1CCN(C=O)CC1)=N\NC(=O)c1cc2ccccc2cc1O | 84.9% (active)
Cc1ccc(C)c(NC(=S)Nc2cccc3cnccc23)c1 | 50.3% (active)
COC(=O)C1=C(NC(=O)c2ccc(C)c(C)c2)CCS1 | 3.8%
S=c1nc(-c2ccccc2)n(CCCn2ccnc2)c2c1CCCC2 | 1.7%
CC(C)NC(=S)Nc1cccc2cnccc12 | -4.7%
C=CCn1c(=S)[nH]c2ccccc2c1=O | 1.8%
CCCN(C(=O)c1cn(CC)c2nc(C)ccc2c1=O)c1c(N)n(Cc2ccccc2)c(=O)[nH]c1=O | 11.3%
COc1ccc(N/C=C2\CCOC2=O)cc1 | -13%
COc1cccc(C(=O)OCC(=O)NCCc2ccccc2)c1OC | -5.9%
COc1ccc(C(C)=O)c(OC(=O)c2ccc(OC)c(OC)c2)c1 | 17.5%
CN1CCN(c2ccc(NC(=O)c3ccc(-c4ccc(Br)cc4)o3)cc2)CC1 | -0.8%

Compound | inhibition
CCN(CC)c1ccc(NC(=O)c2ccc(=O)[nH]c2)cc1S(=O)(=O)Nc1ccccc1OC | 61.7% (active)
Cc1nn(Cc2cccc(C(=O)NC3CCCCC3)c2)c(C)c1Cl | 7.3%
COc1cc(OC)c(-c2c3cc(O)c(=O)cc-3oc3cc(O)c(O)cc23)cc1OC | 73.9% (active)
CCN(CC)c1ccc(/C=N/NC(=O)Cc2cccs2)cc1 | 15.6%
NC(=O)N/N=C/c1ccccc1OCC(=O)NCc1ccccc1 | 1.8%
Oc1c(C=Nc2cccc3nsnc23)ccc2ccccc12 | 70.7% (active)
CCOc1ccc(C2CC(c3cccc(C)c3)n3ncnc3N2)cc1 (stereo not given) | 2.6%
CC(=O)c1cccc(NC(=O)NNC(=O)CCC(=O)Nc2ccc(C)c(C)c2)c1 | -12%
O=C(NCC(=O)N(Cc1cccs1)C(C(=O)NC1CCCCC1)c1ccco1)c1ccco1 (stereo not given) | 11%
CCN(CC)c1ccc(NC(=O)c2ccccc2)cc1S(=O)(=O)Nc1ccccc1OC | 30.8%
COc1ccc(/C=C(\C#N)C(=O)OCC(=O)NCc2ccccc2)cc1 | 0.9%
COc1ccc(NC(=S)N(Cc2cccc(Br)c2)CC2CCC(C(=O)O)CC2)cc1 (stereo not given) | -6.9%
CN(CCO)c1nc(N)c2c(N)nc3c(c2c1C#N)CC(=O)N3Cc1cccs1 | 13.6%
Fc1ccc(C2CCCN2Cc2nc(Cc3ccccc3)no2)cc1 (stereo not given) | -7%
CC1(O)C(=O)c2ccccc2N(c2ccccc2)C1=O (stereo not given) | -6.5%
CCCC(=O)Nc1cc(OC)c(OC)cc1C(=O)O | 6.8%
O=C(COc1ccccc1C(=O)N/N=C\c1ccc(O)c(O)c1)N/N=C/c1ccc(O)c(O)c1 | 60.6% (active)
CCOC(=O)c1c(NCC2CCCO2)c2ccccc2[nH]c1=O (stereo not given) | -8.8%
CCOC(=O)c1sc(NC(=O)CSc2nnc(Cc3ccccc3)o2)c(C(=O)OCC)c1C | 4.9%
O=C(Nc1nc(-c2ccccn2)cs1)C1COc2ccccc2O1 (stereo not given) | -2.1%
COc1ccc(CNS(=O)(=O)c2cccc(S(=O)(=O)N3CCOCC3)c2)cc1 | 6.7%
CCc1ccc(S(=O)(=O)/N=C2\C=CC(=O)c3ccccc32)cc1 | 6.9%
COC(=O)C1=C(C(=O)OC)SC(=C2C(=S)C(C)(C)N(C(=O)C(C)C)c3ccccc32)S1 | 68% (active)
Cc1cccc2cc3c(nc12)SC(=NCC1CCCO1)N(Cc1ccco1)C3 (stereo not given) | 7.4%

Compound | inhibition
Cc1ccc(S(=O)(=O)N/N=C/c2ccc(OS(=O)(=O)c3ccc(C)c([N+](=O)[O-])c3)cc2)cc1 | 1.6%
CC1CCc2c(nc3ncnn3c2N2CCN(c3ccccc3)CC2)C1 (stereo not given) | -7.9%
O=C(Nc1cc(S(=O)(=O)N2CCOCC2)ccc1N1CCCC1)c1ccc2c(c1)S(=O)(=O)c1ccccc1C2=O | 61% (active)
COc1ccc(S(=O)(=O)NN=C2CCCCC2)cc1 | -30.4%
O=C(/C=C/c1ccc(Cl)cc1)NC(=S)Nc1ccc(CN2CCOCC2)cc1 | 20.8%
O=[N+]([O-])c1cc(-c2ncccn2)cs1 | -13.4%
COc1nc(N2CCCCCC2)nc(N2CCCCCC2)n1 | 2.3%
Cc1ccc(CNC(=O)CCNC(=O)c2ccco2)cc1 | -8.4%
COc1cccc(C=Nc2cc(C)cc(C)c2)c1O | -1.7%
O=c1c2cc(Br)ccc2nc(-c2ccc([N+](=O)[O-])cc2)n1O | -3.6%
CN(C)/C=C1/Oc2c(ccc3ccccc23)C1=O | 21.5%
CCC(=O)Nc1ccccc1-c1nnn(CC(=O)N2c3ccccc3CC2C)n1 (stereo not given) | 13%
N#Cc1cn(CCOC(=O)c2cccc(C(F)(F)F)c2)c(=O)[nH]c1=O | 4.3%
CCCNc1nc2c(c(=O)n(C)c(=O)n2C)n1Cc1ccc(F)cc1 | 15.7%
COc1cccc2cc(C(C)N(CCCN3CCOCC3)C(=S)Nc3cccc(C)c3)oc12 (stereo not given) | 5.2%
O=C(CCn1c(=O)sc2ccccc21)NCCC1=CCCCC1 | 3.6%
N#CC(c1ccc(F)cc1)c1ccc(C(=O)c2ccc(F)cc2)cc1 (stereo not given) | 5.1%
COc1ccc(C2C(C#N)=C(N)Oc3n[nH]c(C)c32)cc1Cn1cc([N+](=O)[O-])cn1 (stereo not given) | 7.7%
O=C(c1cnc2sccn2c1=O)N(Cc1ccccc1)c1ccccn1 | 14.3%
Cc1ccccc1C(=O)Nc1sc(C)c(C)c1C(=O)c1ccccc1 | 13.9%
S=C(N/N=C/c1ccccc1Cl)Nc1ccccc1 | 12.3%
Cc1cc2nn(-c3cccc4ccccc34)nc2cc1N | 77.5% (active)
CCOc1cc(Cl)c(NC(=O)c2ccco2)cc1OCC | 10.1%
